Unmarked numbers belong to inactive results. For some of these results: Results with a measured potency or affinity are listed apart. The source made the active and inactive calls. Unless noted, no rule for the calls is given here.
Assays:
[1] = antimalarial activity against Dd2 strain (AID 2302;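 active = growth inhibition above 50% at the single 2 µM test dose, taken to imply half-maximal potency below 2 µM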;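 also: 0% = DMSO untreated growth and 100% = chloroquine plus artemisinin killed control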); details: P. falciparum Dd2 in RBCs, LDH growth readout, 72 h; at 2 µM; stronger effect = higher value
[2] = human hepatoma cell viability loss – ATP luminescence, cytotoxicity control for P. falciparum antimalarial project, primary screen (AID 2303;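 active = inhibition above 50%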;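 also: 0% = DMSO wells and 100% = digitonin-killed cells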); details: HepG2 viability, 24-48 h, at 10 µM, stronger effect = higher value
[3] = biological target: L-lactate dehydrogenase (Plasmodium falciparum (isolate CDC / Honduras)) (UniProt Q27743); assay: PfLDH activity inhibition – cell lysate, 3D7 strain, counter-screen for P. falciparum growth inhibition project (AID 2304);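 also: 0% = vehicle and 100% = reference inhibitor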; details: P. falciparum 3D7 crude extract, LDH APAD/NBT absorbance; at 2 µM; stronger effect = higher value
[4] = inhibition of 3D7 malaria parasite growth – strain 3D7 (AID 2306);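 also: 0% = DMSO wells and 100% = chloroquine plus artemisinin control wells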; details: P. falciparum 3D7 erythrocytic growth, LDH absorbance, 72 h; at 2 µM; stronger effect = higher value
[5] = biological target: Calcium-dependent protein kinase 1 (Plasmodium falciparum (isolate 3D7)) (UniProt P62344); assay: PfCDPK1 kinase inhibitors, biochemical, TCAMS library (AID 1159585; cut-off not given, nearly all actives have IC50 up to about 0.98 µM;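 also: inhibitors leave more ATP so luminescence rises with inhibition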); details: recombinant PfCDPK1, Kinase-Glo ATP depletion luminescence
[6] = biological target: Plasmodium falciparum protein kinase 6 (PK6, PF3D7_1337100) (UniProt Q8IDW1); assay: PfPK6 kinase inhibitors, biochemical, TCAMS library (AID 1159586); details: recombinant PfPK6, Kinase-Glo ATP depletion luminescence
[7] = biological target: Protein kinase 7 (PK7), Plasmodium falciparum 3D7 (PF3D7_0213400) (UniProt Q7YTF7); assay: inhibition of Plasmodium PK7 catalytic activity – biochemical, TCAMS antimalarial set, Kinase-Glo luminescence (AID 1159587); details: recombinant PfPK7, Kinase-Glo ATP depletion luminescence
[8] = biological target: Calcium-dependent protein kinase 4 (Plasmodium falciparum (isolate 3D7)) (UniProt Q8IBS5); assay: PfCDPK4 kinase inhibitors, biochemical, TCAMS library (AID 1159588; cut-off not given, nearly all actives have IC50 up to about 0.91 µM); details: recombinant PfCDPK4, Kinase-Glo ATP depletion luminescence
Chain of Calcium-dependent protein kinase 4 (Plasmodium falciparum (isolate 3D7)) (Q8IBS5 whole entry, looked up): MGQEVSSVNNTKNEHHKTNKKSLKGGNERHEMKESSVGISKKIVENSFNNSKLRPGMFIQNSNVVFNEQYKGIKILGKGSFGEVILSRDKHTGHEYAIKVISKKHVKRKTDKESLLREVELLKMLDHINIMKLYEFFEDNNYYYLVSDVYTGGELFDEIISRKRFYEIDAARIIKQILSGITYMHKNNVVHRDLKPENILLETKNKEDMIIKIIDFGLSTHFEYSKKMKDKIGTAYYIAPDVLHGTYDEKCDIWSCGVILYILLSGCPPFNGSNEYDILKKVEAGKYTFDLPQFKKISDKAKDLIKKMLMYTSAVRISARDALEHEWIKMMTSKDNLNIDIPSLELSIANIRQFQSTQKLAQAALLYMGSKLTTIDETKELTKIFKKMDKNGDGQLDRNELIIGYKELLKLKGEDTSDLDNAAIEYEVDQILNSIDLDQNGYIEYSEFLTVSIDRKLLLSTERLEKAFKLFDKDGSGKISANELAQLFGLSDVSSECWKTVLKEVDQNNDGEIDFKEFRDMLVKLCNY

Chain of L-lactate dehydrogenase (Plasmodium falciparum (isolate CDC / Honduras)) (Q27743 whole entry, looked up): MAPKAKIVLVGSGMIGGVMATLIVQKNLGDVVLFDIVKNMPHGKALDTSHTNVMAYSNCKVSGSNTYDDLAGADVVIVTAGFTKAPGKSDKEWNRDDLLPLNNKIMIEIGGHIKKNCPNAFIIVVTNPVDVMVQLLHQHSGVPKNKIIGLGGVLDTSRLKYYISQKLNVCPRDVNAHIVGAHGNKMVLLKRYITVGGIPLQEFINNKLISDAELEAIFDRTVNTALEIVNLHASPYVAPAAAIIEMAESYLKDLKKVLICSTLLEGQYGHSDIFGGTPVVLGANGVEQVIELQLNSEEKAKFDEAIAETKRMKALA
Chain of Plasmodium falciparum protein kinase 6 (PK6, PF3D7_1337100) (Q8IDW1 1-305): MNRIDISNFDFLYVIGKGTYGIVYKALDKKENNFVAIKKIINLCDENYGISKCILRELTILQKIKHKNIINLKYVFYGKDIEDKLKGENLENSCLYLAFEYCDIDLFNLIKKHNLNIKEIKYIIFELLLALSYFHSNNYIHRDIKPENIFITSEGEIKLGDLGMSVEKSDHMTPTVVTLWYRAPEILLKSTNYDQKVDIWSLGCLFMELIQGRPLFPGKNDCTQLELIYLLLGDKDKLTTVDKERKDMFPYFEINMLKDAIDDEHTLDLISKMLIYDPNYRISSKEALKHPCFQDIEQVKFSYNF
Chain of Calcium-dependent protein kinase 1 (Plasmodium falciparum (isolate 3D7)) (P62344 whole entry, looked up): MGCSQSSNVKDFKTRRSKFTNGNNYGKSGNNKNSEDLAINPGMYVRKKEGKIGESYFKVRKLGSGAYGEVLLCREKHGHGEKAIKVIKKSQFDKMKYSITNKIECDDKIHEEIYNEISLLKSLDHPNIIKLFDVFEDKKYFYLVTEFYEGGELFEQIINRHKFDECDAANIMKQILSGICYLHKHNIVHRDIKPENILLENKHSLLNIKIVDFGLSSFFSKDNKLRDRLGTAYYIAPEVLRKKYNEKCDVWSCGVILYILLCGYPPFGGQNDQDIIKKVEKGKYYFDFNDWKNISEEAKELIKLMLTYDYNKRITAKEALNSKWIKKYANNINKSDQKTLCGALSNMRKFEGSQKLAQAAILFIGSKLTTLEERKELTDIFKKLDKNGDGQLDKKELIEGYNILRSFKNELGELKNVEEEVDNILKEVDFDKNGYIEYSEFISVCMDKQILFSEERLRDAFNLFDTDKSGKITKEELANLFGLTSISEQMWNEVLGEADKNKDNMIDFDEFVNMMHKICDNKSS
Chain of Protein kinase 7 (PK7), Plasmodium falciparum 3D7 (PF3D7_0213400) (Q7YTF7 1-343): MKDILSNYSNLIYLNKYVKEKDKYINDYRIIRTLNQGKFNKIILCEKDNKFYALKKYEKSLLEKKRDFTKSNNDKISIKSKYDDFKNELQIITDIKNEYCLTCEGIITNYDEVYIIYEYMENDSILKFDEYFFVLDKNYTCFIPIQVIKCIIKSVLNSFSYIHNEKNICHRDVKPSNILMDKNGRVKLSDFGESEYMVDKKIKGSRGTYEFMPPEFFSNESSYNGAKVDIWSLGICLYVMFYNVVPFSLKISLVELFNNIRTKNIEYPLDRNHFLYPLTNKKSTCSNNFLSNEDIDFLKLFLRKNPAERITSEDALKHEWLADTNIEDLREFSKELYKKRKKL

Structure (SMILES) | growth inhibition [1] | inhibition [2] | inhibition [3] [%] | growth inhibition [4] | outcome [5] | outcome [6] | outcome [7] | outcome [8]
COc1ccc(Nc2ncc3c(-c4cccc(NC(=O)Cc5ccncc5)c4)c[nH]c3n2)cc1OC | 87% (active) | 23% | 1 | 99% (active) | inactive | inactive | inactive | inactive
OCCCCCCNc1nc(NCc2ccccc2-c2ccc(C(F)(F)F)cc2)nc(N2CCNCC2)n1 | 16% | 13% | 2 | 89% (active) | inactive | inactive | inactive | inactive
CCc1c(CCNCCCCCCNCCc2ccccc2)ccc(OC)c1OC | 3% | 33% | -2 | 102% (active) | inactive | inactive | inactive | inactive
CNc1ccc(CNCc2cccc(-c3ccc(-c4nc5ccccc5[nH]4)s3)c2)cc1 | 77% (active) | 15% | -3 | 100% (active) | inactive | inactive | inactive | inactive
O=C(NCc1ccccc1)c1ncn(CCCN2CCC(N3CCCC3)CC2)c1-c1ccc(Cl)c(Cl)c1 | 36% | 8% | 3 | 89% (active) | inactive | inactive | inactive | inactive
Cc1nc2nc(N)nc(N)c2c(C)c1Cc1cccc(F)c1 | 1% | 65% (active) | -5 | 96% (active) | inactive | inactive | inactive | inactive
Cc1ccc2nc(NC#N)[nH]c2c1 | -3% | 7% | 2 | 96% (active) | inactive | inactive | inactive | inactive
O=C(Nc1ccc(Cl)cc1)N[C@H]1CCN(CCCCCNC(=O)[C@@H]2C[C@H]2c2ccc(Cl)c(Cl)c2)C1 | 1% | 24% | 1 | 96% (active) | inactive | inactive | inactive | inactive
CCCC(=O)Nc1ccc(OCCCN(Cc2ccccc2C(F)(F)F)c2ccc(C#N)c(C(F)(F)F)c2)cc1 | 79% (active) | -5% | 2 | 89% (active) | inactive | inactive | inactive | inactive
CC1N=C(N)N=C(N)N1OCc1ccccc1 (stereo not given) | 72% (active) | 62% (active) | 7 | 94% (active) | inactive | inactive | inactive | inactive
COc1ccc(-c2cccc(CNC3CCN(C)CC3)c2)cc1S(=O)(=O)NCc1ccccc1 | 22% | 18% | -5 | 90% (active) | inactive | inactive | inactive | inactive
Nc1ncnc2cc(-c3cccc(NC(=O)Nc4ccccc4)c3)sc12 | 33% | 4% | 9 | 94% (active) | inactive | inactive | inactive | inactive
Cc1cc(Nc2ccc3ccccc3c2)n2ncnc2n1 | 95% (active) | 11% | -2 | 96% (active) | inactive | inactive | inactive | inactive
COc1ccccc1N1CCN(CCCCNC(=O)c2ccc(NC(=O)c3ccc(OC(F)(F)F)cc3)cc2)CC1 | 39% | 29% | -6 | 100% (active) | inactive | inactive | inactive | inactive
CC(=O)NCC(=O)NC1=NC(C)(C)N(OCc2ccc3ccccc3c2)C(N)=N1 | 97% (active) | 66% (active) | -1 | 95% (active) | inactive | inactive | inactive | inactive
O=C(Nc1ccc2c(c1)OCO2)NC1CCN(c2ccnc(Nc3ccc(F)cc3)n2)C1 (stereo not given) | 89% (active) | 5% | 3 | 100% (active) | inactive | inactive | inactive | inactive
Nc1nc2ccc(CN(C=O)c3ccc(C(=O)N[C@@H](CCC(=O)O)C(=O)O)cc3)cc2c(=O)[nH]1 | 94% (active) | -5% | 2 | 93% (active) | inactive | inactive | inactive | inactive
CC1(C)C(=O)Nc2ccccc2N1C(=O)CN1CCN(c2ccccc2O)CC1 | 72% (active) | 7% | 0 | 92% (active) | inactive | inactive | inactive | inactive
Cc1[nH]c(C)c(-c2ccc(-c3cccc(Cl)c3)nc2)c(=O)c1Br | 96% (active) | 10% | 3 | 96% (active) | inactive | inactive | inactive | inactive
Nc1nccc(-c2ccc3c(-c4cccc(F)c4)cnc(N)c3c2)n1 | 44% | 41% | 5 | 93% (active) | inactive | inactive | inactive | inactive

From PubChem BioAssay
